According to PubChem BioAssay (Tox21):
Several values for one entry are separate records, joined by “and”; a condition that tells them apart may be missing. Identical values can stand only once. Inconclusive results are not listed. Activity calls are given as the source filed them. Unless noted, calls follow the shape of the dose curve; as a rule, active = well fitted curve in the direction sought with a large enough effect in the repeat runs; inconclusive = weak or mixed curves; inactive = no such curve, though single readings can be large; an effect the other way counts as inactive or inconclusive.

Experiments:
[1] = qHTS assay for small molecule agonists of the p53 signaling pathway (AID 651631; calls by dose curve; also: nearly all actives have a fitted effect of over 15% in size; also: potency is read from the fitted curve at half-maximal effect)
In short: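 p53RE-bla HCT-116 cells; compounds 16 h, 37 °C; LiveBLAzer B/G FRET substrate 2 h RT; fluorescence intensity read-out, qHTS format.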

[2] = qHTS assay for small molecules that induce genotoxicity in human embryonic kidney cells expressing luciferase-tagged ATAD5 (AID 651632); also: nearly all actives have a fitted effect of over 15% in size; also: potency is read from the fitted curve at half-maximal effect
In short: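 Concentration-response screen for ATAD5 upregulation in HEK293T luciferase reporter cells; 16 hr treatment at 37C, then luminescence after 30 min with Amplite at room temperature.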

[3] = qHTS assay for small molecule agonists of the p53 signaling pathway - cell viability (AID 651633; calls by dose curve; also: nearly all actives have a fitted effect of over 30% in size; also: potency is read from the fitted curve at half-maximal effect;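 as to activity change, negative = cytotoxicity: p53RE-bla HCT reporter cells with a stable beta-lactamase p53 reporter; series mostly up to about 83 µM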)
In short: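 Viability counter-read: CellTiter-Glo luminescence (30 min, room temperature) in the same p53RE-bla plates. These plates had been exposed to compounds for 16 h at 37 C.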

[4] = qHTS assay for small molecules that induce genotoxicity in human embryonic kidney cells expressing luciferase-tagged ATAD5 - cell viability (AID 651634; calls by dose curve; also: nearly all actives have a fitted effect of over 25% in size; also: potency is read from the fitted curve at half-maximal effect)
In short: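 15.5 hr compound or vehicle exposure of HEK293T cells expressing luciferase-tagged ATAD5 at 37C; live-cell protease activity is read by fluorescence after 30 min of CellTiter-Fluor.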

[5] = qHTS assay for small molecule disruptors of the mitochondrial membrane potential (AID 720635); also: potency is read from the fitted curve at half-maximal effect
In short: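 Mitochondrial membrane potential tracked with Mito-MPS dye, red aggregates (ex 540/em 590 nm) against green monomers (ex 490/em 535 nm). Compound treatment 1 hr at 37C, dye 30 min in HepG2.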

[6] = qHTS assay to test for compound auto fluorescence at 590 nm (red) in HepG2 cells (AID 720674)
In short: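 1 hr compound incubation on HepG2 cells, 37 C, 5% CO2; plate read ex 540 nm / em 590 nm; intensities reported as Rose Bengal sodium equivalents.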

[7] = qHTS assay to test for compound auto fluorescence at 535 nm (green) in HepG2 cells (AID 720675)
[8] = qHTS assay to test for compound auto fluorescence at 460 nm (blue) in HEK293 cells (AID 720678)
In short: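 HEK293, 2,000 cells/well, 10% dialyzed FBS; attach 4-5 hr 37C; pin compound or DMSO; o/n 37C/5% CO2; fluorescence 405/460 nm; triamterene-equivalent units.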

[9] = qHTS assay to test for compound auto fluorescence at 590 nm (red) in HEK293 cells (AID 720679)
In short: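 Intensity at 540nm excitation and 590nm emission is reported as Rose Bengal sodium-equivalent autofluorescence. Measurements followed overnight exposure (37C, 5% CO2) of HEK293 cells, 2,000 per well, to 23 nL compound.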

[10] = qHTS assay for small molecule disruptors of the mitochondrial membrane potential - cell viability (AID 720634; calls by dose curve; also: nearly all actives have a fitted effect of over 20% in size; also: potency is read from the fitted curve at half-maximal effect;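 as to activity change, negative = cytotoxicity: human HepG2 liver cancer cells; series mostly up to about 83 µM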)
In short: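 In this qHTS format, HepG2 cells plated overnight were pinned with compound, incubated 1 hr, and assayed for ATP luminescence with CellTiter-Glo after m-MPI dye addition.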
% is scaled to controls: 0 for no effect and ±100 for the full control effect.

Oc1ccc(Cl)c(Cl)c1
inactive: Potency [1] | Potency [2] | Potency [3] | Potency [4] | outcome [6] | Potency [7] | Potency [8] | outcome [9]
active: Potency [5] 6.75 µM

CC[C@]1(O)CC[C@H]2[C@@H]3CCC4=CCCC[C@@H]4[C@H]3CC[C@@]21C
inactive: Potency [2] | Potency [3] | Potency [7] | Potency [8] | outcome [9]
active: Potency [1] 3.76 µM | Potency [4] 10.6 µM | Potency [5] 7.5 µM

CC(O)C(=O)[O][Hg][c]1ccccc1 (stereo not given)
inactive: outcome [6] | Potency [7] | Potency [8] | outcome [9]
active: Potency [1] 0.545 µM | Potency [2] 0.0969 µM | Potency [3] 0.217 µM | Potency [4] 0.969 µM | Potency [10] 5.45 µM | Potency [5] 2.73 µM

Nc1nc(N)nc(Cl)n1
inactive: Potency [1] | Potency [2] | Potency [3] | Potency [4] | Potency [10] | Potency [5] | outcome [6] | Potency [7] | Potency [8] | outcome [9]

CC(C)=CCN1CC[C@@]2(C)c3cc(O)ccc3C[C@@H]1[C@@H]2C
inactive: Potency [1] | Potency [2] | Potency [3] | Potency [4] | Potency [10] | Potency [5] | outcome [6] | Potency [7] | outcome [9]

COC(=O)N(OC)c1ccccc1COc1ccn(-c2ccc(Cl)cc2)n1
inactive: Potency [2] | Potency [3] | Potency [4] | outcome [6] | Potency [7] | outcome [9]
active: Potency [1] 1.72 µM | Potency [10] 1.93 µM | Potency [5] 4.86 µM

Cc1nn(-c2cc(NS(C)(=O)=O)c(Cl)cc2Cl)c(=O)n1C(F)F
inactive: Potency [1] | Potency [2] | Potency [3] | Potency [4] | Potency [10] | outcome [6] | Potency [7] | Potency [8] | outcome [9]

CN/C(=N\[N+](=O)[O-])NCc1cnc(Cl)s1
inactive: Potency [1] | Potency [2] | Potency [3] | Potency [4] | Potency [10] | outcome [6] | Potency [7] | Potency [8] | outcome [9]

CC(C)NCC(O)c1ccccc1Cl (stereo not given)
inactive: Potency [1] | Potency [2] | Potency [3] | Potency [4] | Potency [10] | Potency [5] | outcome [6] | Potency [7] | Potency [8] | outcome [9]

CC(C)Br
inactive: Potency [1] | Potency [2] | Potency [3] | Potency [4] | Potency [10] | outcome [6] | Potency [7] | Potency [8] | outcome [9]

COc1nc(C)nc(NC(=O)NS(=O)(=O)c2ccccc2Cl)n1
inactive: Potency [1] | Potency [2] | Potency [3] | Potency [4] | Potency [10] | Potency [5] | outcome [6] | Potency [7] | Potency [8] | outcome [9]

CCOP(=O)(OCC)Oc1cc(C)nc(C(C)C)n1
inactive: Potency [1] | Potency [2] | Potency [3] | Potency [4] | Potency [10] | Potency [5] | Potency [7] | Potency [8] | outcome [9]

CN1[C@@H]2CC[C@H]1CC(O)C2 (stereo not given in full)
inactive: Potency [1] | Potency [2] | Potency [3] | Potency [4] | Potency [10] | Potency [5] | outcome [6] | Potency [7] | Potency [8] | outcome [9]

CC(C)c1c(CN(C)C(C)Cc2ccccc2)n(C)n(-c2ccccc2)c1=O (stereo not given)
inactive: Potency [1] | Potency [2] | Potency [3] | Potency [4] | Potency [10] | Potency [5] | fluorescence, relative to Rose Bengal [6] 0.213% [at 18.6 µM] | fluorescence, % of fluorescein control [7] -0.0089% [at 18.6 µM] | fluorescence, % of fluorescent control [9] -0.993% [at 18.6 µM]

c1ccc2c(c1)cc1ccc3cccc4ccc2c1c34
inactive: Potency [2] | Potency [4] | outcome [6] | Potency [7] | outcome [9]
active: Potency [1] 3.5 µM | Potency [5] 14 µM

CCCCC/C=C\C/C=C\C/C=C\C/C=C\CCCC(=O)NCC(=O)O
inactive: activation [1] -5.49% [at 8.3 µM] | activity change, negative = cytotoxicity [3] -17.5% [at 8.08 µM] | activity, negative = cytotoxicity [4] 5.25% [at 8.08 µM] | activity change, negative = cytotoxicity [10] -7.39% [at 8.08 µM] | fluorescence, relative to Rose Bengal [6] -0.484% [at 3.72 µM] | fluorescence, % of fluorescein control [7] 0.165% [at 3.72 µM] | fluorescence, % of triamterene [8] -0.0359% [at 3.72 µM] | fluorescence, % of fluorescent control [9] 0.123% [at 3.72 µM]

O=C1C(Cl)=C(Cl)C(=O)C(Cl)=C1Cl
inactive: Potency [2] | Potency [4] | outcome [6] | Potency [7] | Potency [8] | outcome [9]
active: Potency [1] 30.5 µM and 6.11 µM | Potency [10] 30.5 µM and 27.3 µM | Potency [5] 8.6 µM and 8.63 µM

CN
inactive: Potency [1] | Potency [3] | Potency [4] | Potency [10] | Potency [5] | outcome [6] | Potency [7] | Potency [8] | outcome [9]

CCN(CC)C(=O)N[C@@H]1C=C2c3cccc4[nH]cc(c34)C[C@@H]2N(C)C1
active: Potency [5] 1.68 µM
inactive: Potency [1] | Potency [2] | Potency [10] | outcome [6] | Potency [7] | Potency [8] | outcome [9]

N#Cc1ccc(N(CC(N)=O)CC(F)(F)F)cc1C(F)(F)F
inactive: Potency [1] | Potency [2] | Potency [4] | Potency [10] | Potency [7] | Potency [8] | outcome [9]

C#CCO
inactive: Potency [1] | Potency [2] | Potency [3] | Potency [4] | outcome [6] | Potency [7] | Potency [8] | outcome [9]

O=[N+]([O-])c1ccc(Cl)c(Cl)c1Cl
inactive: Potency [1] | Potency [2] | Potency [4] | Potency [10] | outcome [6] | Potency [7] | outcome [9]

O=NN(CCO)CCO
inactive: Potency [1] | Potency [2] | Potency [4] | Potency [10] | Potency [5] | outcome [6] | Potency [7] | Potency [8] | outcome [9]

O=C1C2(Cl)C3(Cl)C4(Cl)C(Cl)(Cl)C5(Cl)C3(Cl)C1(Cl)C5(Cl)C24Cl (stereo not given)
active: Potency [1] 60.1 µM | Potency [3] 37.9 µM | Potency [10] 1.9 µM | Potency [5] 536 nM and 585 nM
inactive: outcome [6] | Potency [7] | Potency [8] | outcome [9]
